This is part of a sample that, as a whole, favours compounds with a hit. Of some 83,000 tested, about 20% had one in any assay.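 Cells were grown in 96-well plates and exposed to the test compound at a single concentration for 48 hours; results are reported as percent growth, with values below 10 considered active.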 A number with no mark means an inactive call. The source made the active and inactive calls.
System: ACHN renal
Assay: NCI-60 one-dose screen, 48 h (100 = growth as untreated, 0 = no growth, -100 = all killed)
Settings: 10 µM unless noted

Row | Structure (SMILES) | growth
1 | N#Cc1cccc(CN2CCC3=C(C2)C(=O)N(Cc2ccc(Cl)cc2)C2=NCCN23)c1 | 33.2%
2 | COc1ccc(Oc2ccc(/C=N/NC(=O)CSc3nc4ccccc4c(=O)n3-c3ccc(Cl)cc3)cc2)cc1 | 7.83% (active)
3 | O=C(NNc1nc2cc(F)c(F)cc2n2c(CN3CC4CNCC4C3)ccc12)c1ncccn1 (stereo not drawn) | 12.7%
4 | COc1cc(/C=C2\C(=O)Nc3cc(Cl)ccc32)ccc1OCc1ccc(F)cc1 | 93.6%
5 | C#CCOc1ccc(/C=N\Nc2nc(-c3ccc(C)cc3)cs2)cc1OC | 103%
6 | C=CCOc1cccc(/C=C2\SC(=S)N(C3CC(=O)N(c4ccc(Br)cc4)C3=O)C2=O)c1 (stereo not drawn) | 94.8%
7 | COc1ccc(S(=O)(=O)NCCCNc2nccc(-c3[nH]c(-c4ccccc4)nc3-c3ccc(Cl)c(O)c3)n2)cc1 | 96.2%
8 | CCn1c2ccccc2c2cc(-n3nncc3-c3ccccc3)ccc21 | 29.2%
9 | N#Cc1cccc(CN2CCC3=C(C2)C(=O)N(Cc2ccc(Cl)cc2)C2=NCCCN23)c1 | 38.4%
10 | COc1ccc(COc2ccc(/C=C3\C(=O)Nc4ccccc43)cc2OC)cc1 | 92.4%
11 | O=C(NNc1nc2cc(F)ccc2n2c(CN3CC4CNCC4C3)ccc12)c1cnccn1 (stereo not drawn) | 17.4%
12 | COc1ccc2[nH]cc(-c3csc4nc(-c5ccccc5)cn34)c2c1 | 38.6%
13 | COC(=O)C[Se]C(=O)Cc1c(C)n(C(=O)c2ccc(Cl)cc2)c2ccc(OC)cc12 | 53.2%
14 | CCOc1ccc(NC2=C(Cl)C(=O)c3nc(C)ccc3C2=O)cc1 | -98.4% (active)
15 | COc1cccc(/C=C(/C)c2ccc3cccc(OC)c3[o+]2)c1O | 95.4%
16 | NC(N)=Nc1ccc(Oc2cccc(NC(N)=Nc3ccc(Cl)c(C(F)(F)F)c3)c2)cc1 | 87.8%
17 | COc1ccc(CCOc2cc3c(cc2OC)CCN(C(=O)NCc2cocn2)C3c2ccc(C)cc2C)cc1 (stereo not drawn) | 18.5%
18 | O=C1C(c2ccccc2)=C(N2CCc3ccccc32)OC1(Cl)Cl | -63.8% (active)
19 | O=C(NNc1nc2cc(F)ccc2n2c(CN3CCCC3)ccc12)c1cnccn1 | 13.3%

Row | Structure (SMILES) | growth
20 | O=C(NNc1nc2cc(F)cc(F)c2n2cccc12)c1cnccn1 | 14.5%
21 | O=C(O)c1ccc(-n2cc(CNc3cc(F)c(F)c(F)c3)c(-c3ccc(F)cc3)n2)cc1 | 71.4%
22 | COc1ccc(NC2=C(Cl)C(=O)c3nc(C)ccc3C2=O)cc1OC | 95%
23 | O=C(NNc1nc2cc(F)c(F)cc2n2c(CN3CC4CNCC4C3)ccc12)c1cnccn1 (stereo not drawn) | 15%
24 | C[C@H](CCC(=O)NCc1ccc(C(=O)Nc2ccccc2N)cc1)[C@H]1CC[C@H]2[C@@H]3[C@@H](O)C[C@@H]4C[C@H](O)CC[C@]4(C)[C@H]3CC[C@]12C | 92.9%
25 | CC(=O)c1cc(C(=O)c2ccc(Br)cc2)n2cc(C)cc(C)c12 | 98.9%
26 | NC(=O)c1cccc(-n2ccc3cc(NC(=O)Nc4ccc(N5CCOCC5)c(C(F)(F)F)c4)ccc32)n1 | 11.6%
27 | COc1ccc2c(c1)c(CC(=O)[Se]CC(=O)O)c(C)n2C(=O)c1ccc(Cl)cc1 | 103%
28 | CN(C)CCNC(=O)c1ccc(-c2nc3ccc4[nH]ncc4c3c3c2COCC3)cc1 | 69.4%
29 | COc1ccc2c(c1)c(CC(=O)[Se]CCC#N)c(C)n2C(=O)c1ccc(Cl)cc1 | 5.57% (active)
30 | CN1CCN(Cc2ccc(NC(=O)c3cncc(C#Cc4cnc5ccc(OCC(C)(C)O)nn45)c3)cc2C(F)(F)F)CC1 | -33.3% (active)
31 | CNC(=O)c1cc(N2CCc3cc(NC(=O)Nc4ccc(Cl)c(C(F)(F)F)c4)ccc32)ccn1 | 38.1%
32 | O=C(CSc1nc2ccccc2c(=O)n1-c1ccc(Cl)cc1)N/N=C/c1ccc(N2CCCCC2)cc1 | 17.4%
33 | CCOc1ccc(C(=O)Nc2ncc(Cc3ccc(F)cc3)s2)cc1 | 37.6%
34 | Cc1c(Cl)cccc1S(=O)(=O)Nc1ccc2c(c1)C(=O)N(C1CCC(=O)NC1=O)C2=O (stereo not drawn) | 108%
35 | CC/C(=C/c1cc(OC)ccc1O)c1ccc2cc(OC)ccc2[o+]1 | 58.5%
36 | COc1c(N2CC3CCCNC3C2)c(F)cc2c(=O)c(C(=O)N/N=C/c3ccc4c(c3)OCO4)cn(C3CC3)c12 (stereo not drawn) | 85.3%
37 | CN1CCN(Cc2ccc(NC(=O)c3cncc(C#Cc4cnc5ccc(OCC6(C)COC6)nn45)c3)cc2C(F)(F)F)CC1 | -96.1% (active)
38 | O=C(NNc1nc2cc(F)c(F)cc2n2cccc12)c1cnccn1 | 17.6%

From PubChem BioAssay (NCI)
